Experimental data as given in PubChem BioAssay (Tox21).
Records with an inconclusive call do not appear. Active and inactive are the calls of the source. Calls come from the whole dose curve; as a rule, active = well fitted curve in the direction sought with a large enough effect in the repeat runs; inconclusive = weak or mixed curves; inactive = no such curve, though single readings can be large; an effect the other way counts as inactive or inconclusive. Positions of bridges follow the written chain, without caps; N, C: chain ends. Non-standard residues stand in square brackets, D forms with d. Residues, ends and D or L forms follow the SMILES beside them. hArg = N=C(N)NCCCC[C@H](N)C(=O)O; Mpa = O=C(O)CCS

test: A CellTox Green Cytotoxicity Assay to monitor cytotoxicity in HepG2 cells - 16 hour (AID 1224876); conditions: CellTox Green fluorescence; series mostly up to 76.8 µM; cytotoxicity increase: at the top concentration; note: nearly all actives have a fitted effect of over 45% in size
Procedure, shortened: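 First, HepG2 cells (600/well) mixed with reagent were plated; second, after 5 h at 37 C they received compounds via pintool; third, fluorescence was measured at 0 h through 40 h at 8 h intervals.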
% is set by controls: 0 for no effect and ±100 for the full control effect.

| SMILES | cytotoxicity increase |
| --- | --- |
| Cc1c(Cl)cccc1Cl | 0.604% (inactive) |
| C[C@]12CCC(=O)C=C1CC[C@H]1[C@@H]3CC[C@](O)(C(=O)CO)[C@@]3(C)C[C@H](O)[C@@]12F | -8.9% [at 35.3 µM] (inactive) |
| CCn1cc(C(=O)O)c(=O)c2cnc(N3CCCC3)nc21 | 3.06% [at 6.97 µM] (inactive) |
| CCOC(CN1CCN(CC(C)C(=O)c2ccccc2)CC1)c1ccccc1 (centres undefined) | -21.5% [at 15.8 µM] (inactive) |
| CC(N)CCCC(C)(C)O (centres undefined) | 1.86% [at 35.3 µM] (inactive) |
| CCCCOC(=O)[C@H](C)O | 0.213% (inactive) |
| O=C(CCCl)NCCc1ccccc1 | 0.886% [at 35.3 µM] (inactive) |
| c1ccc2c(CC3=NCCN3)cccc2c1 | -15.5% [at 35.3 µM] (inactive) |
| C=CCSSCCC | -6.39% (inactive) |
| COc1cc2c(cc1OC)CN(C(=O)[C@H](C)N[C@@H](CCc1ccccc1)C(=O)O)[C@H](C(=O)O)C2 | -13.3% [at 35.3 µM] (inactive) |
| CC(=O)CCc1ccc(OC(C)=O)cc1 | -8.49% (inactive) |
| Cc1ccc(C(C)NC(=O)[C@@H](NC(=O)OC(C)C)C(C)C)cc1 (some centres undefined) | -0.468% (inactive) |
| CN(C)CCOC(=O)C(c1ccccc1)C1(O)CCCC1 (centres undefined) | -0.0105% [at 35.3 µM] (inactive) |
| Cc1cc(C)c(C(=O)O)c(C)c1 | 3.83% (inactive) |
| O=C(NCN1CCOCC1)c1cnccn1 | -15.8% [at 35.3 µM] (inactive) |
| COC(C)(OC)OC | -1.52% (inactive) |
| Cc1c(NC(=O)c2cccnc2)c(=O)n(-c2ccccc2)n1C | 2.56% [at 35.3 µM] (inactive) |
| CC1OCCC1=O (centres undefined) | 2.02% (inactive) |
| Cc1ccc(C(=O)O)cc1[N+](=O)[O-] | 9.82% (inactive) |

| SMILES | cytotoxicity increase |
| --- | --- |
| CC1c2ccccc2CN1NC(=O)c1ccc(Cl)c(S(N)(=O)=O)c1 (centres undefined) | 0.383% [at 35.3 µM] (inactive) |
| c1ccc2cnccc2c1 | -5.3% (inactive) |
| C[Si]1(C)O[Si](C)(C)O[Si](C)(C)O[Si](C)(C)O[Si](C)(C)O1 | 1.05% (inactive) |
| NC(=O)[C@@H]1CSSCCC(=O)N[C@@H](CCCCN=C(N)N)C(=O)NCC(=O)N[C@@H](CC(=O)O)C(=O)N[C@@H](Cc2c[nH]c3ccccc23)C(=O)N2CCC[C@H]2C(=O)N1 ([Mpa][hArg]GDWPC-NH2; disulfide 1-7) | 0.979% [at 35.3 µM] (inactive) |
| C=CC(=O)OCC1CCCO1 (centres undefined) | -17.1% (inactive) |
| CCCCCCCCCOC(=O)c1ccccc1C(=O)OCCCCCCCCC | -1.56% (inactive) |
| CC(C)COC(=O)c1ccccc1 | 0.811% (inactive) |
| COC(=O)c1cc(Cl)cc(Cl)c1 | 1.15% (inactive) |
| CC1(C)Cc2cccc(N)c2O1 | -0.739% (inactive) |
| CCCCOCC(C)O (centres undefined) | -1.62% (inactive) |
| c1ccc(-c2nn[nH]n2)cc1 | 0.625% (inactive) |
| CO/N=C(/C(=O)N[C@@H]1C(=O)N2C(C(=O)[O-])=C(C[n+]3ccn4ncccc43)CS[C@H]12)c1nsc(N)n1 | -6.74% [at 35.3 µM] (inactive) |
| CC(C)(CO)C(O)C(=O)NCCCO (centres undefined) | 1.17% (inactive) |
| C[C@H]1[C@@H](c2ccccc2)NC(=O)N1C | 2% (inactive) |
| C=CCCCC | 0.783% (inactive) |
| CCOCCOCC | 1.63% (inactive) |
| CN(C)CCCO[C@@H]1[C@H]2OC(C)(C)O[C@H]2O[C@@H]1C(O)CO (some centres undefined) | -15.6% [at 35.3 µM] (inactive) |
| ONc1ccccc1 | -4.8% (inactive) |

test: qHTS RealTime-Glo MT Cell Viability Assay in HepG2 cells - 32 hour (AID 1224877); conditions: RealTime-Glo luminescence; series mostly up to 76.8 µM; activity change, negative = cytotoxic: at the top concentration; note: nearly all actives have a fitted effect of over 55% in size
Procedure, shortened: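 Viability was tracked continuously by NanoLuc luminescence from prosubstrate reduced by living HepG2 cells, at successive time points over 40 h of compound exposure. Cells with reagent were preincubated 5 h at 37 °C before compound addition.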

| SMILES | activity change, negative = cytotoxic |
| --- | --- |
| Cc1c(Cl)cccc1Cl | -0.645% (inactive) |
| C[C@]12CCC(=O)C=C1CC[C@H]1[C@@H]3CC[C@](O)(C(=O)CO)[C@@]3(C)C[C@H](O)[C@@]12F | -0.206% [at 35.3 µM] (inactive) |
| CCn1cc(C(=O)O)c(=O)c2cnc(N3CCCC3)nc21 | -0.35% [at 6.97 µM] (inactive) |
| CCOC(CN1CCN(CC(C)C(=O)c2ccccc2)CC1)c1ccccc1 (centres undefined) | 0.188% [at 15.8 µM] (inactive) |
| CC(N)CCCC(C)(C)O (centres undefined) | 3.53% [at 35.3 µM] (inactive) |
| CCCCOC(=O)[C@H](C)O | -1.05% (inactive) |
| O=C(CCCl)NCCc1ccccc1 | 0.354% [at 35.3 µM] (inactive) |
| c1ccc2c(CC3=NCCN3)cccc2c1 | 0.724% [at 35.3 µM] (inactive) |
| C=CCSSCCC | 0.349% (inactive) |
| COc1cc2c(cc1OC)CN(C(=O)[C@H](C)N[C@@H](CCc1ccccc1)C(=O)O)[C@H](C(=O)O)C2 | 1.32% [at 35.3 µM] (inactive) |
| CC(=O)CCc1ccc(OC(C)=O)cc1 | -3.06% (inactive) |
| Cc1ccc(C(C)NC(=O)[C@@H](NC(=O)OC(C)C)C(C)C)cc1 (some centres undefined) | -2.5% (inactive) |
| CN(C)CCOC(=O)C(c1ccccc1)C1(O)CCCC1 (centres undefined) | 0.728% [at 35.3 µM] (inactive) |
| Cc1cc(C)c(C(=O)O)c(C)c1 | 0.231% (inactive) |
| O=C(NCN1CCOCC1)c1cnccn1 | 0.291% [at 35.3 µM] (inactive) |
| COC(C)(OC)OC | -0.986% (inactive) |
| Cc1c(NC(=O)c2cccnc2)c(=O)n(-c2ccccc2)n1C | 1.16% [at 35.3 µM] (inactive) |
| CC1OCCC1=O (centres undefined) | 0.721% (inactive) |
| Cc1ccc(C(=O)O)cc1[N+](=O)[O-] | 2.23% (inactive) |

| SMILES | activity change, negative = cytotoxic |
| --- | --- |
| CC1c2ccccc2CN1NC(=O)c1ccc(Cl)c(S(N)(=O)=O)c1 (centres undefined) | 0.779% [at 35.3 µM] (inactive) |
| c1ccc2cnccc2c1 | 1.38% (inactive) |
| C[Si]1(C)O[Si](C)(C)O[Si](C)(C)O[Si](C)(C)O[Si](C)(C)O1 | -1.7% (inactive) |
| NC(=O)[C@@H]1CSSCCC(=O)N[C@@H](CCCCN=C(N)N)C(=O)NCC(=O)N[C@@H](CC(=O)O)C(=O)N[C@@H](Cc2c[nH]c3ccccc23)C(=O)N2CCC[C@H]2C(=O)N1 ([Mpa][hArg]GDWPC-NH2; disulfide 1-7) | 0.161% [at 35.3 µM] (inactive) |
| C=CC(=O)OCC1CCCO1 (centres undefined) | 3.11% (inactive) |
| CCCCCCCCCOC(=O)c1ccccc1C(=O)OCCCCCCCCC | 3.26% (inactive) |
| CC(C)COC(=O)c1ccccc1 | -3.32% (inactive) |
| COC(=O)c1cc(Cl)cc(Cl)c1 | 1.11% (inactive) |
| CC1(C)Cc2cccc(N)c2O1 | 0.271% (inactive) |
| CCCCOCC(C)O (centres undefined) | 1.33% (inactive) |
| c1ccc(-c2nn[nH]n2)cc1 | 3.29% (inactive) |
| CO/N=C(/C(=O)N[C@@H]1C(=O)N2C(C(=O)[O-])=C(C[n+]3ccn4ncccc43)CS[C@H]12)c1nsc(N)n1 | 1.34% [at 35.3 µM] (inactive) |
| CC(C)(CO)C(O)C(=O)NCCCO (centres undefined) | 0.352% (inactive) |
| C[C@H]1[C@@H](c2ccccc2)NC(=O)N1C | -1.06% (inactive) |
| C=CCCCC | -0.89% (inactive) |
| CCOCCOCC | 1.23% (inactive) |
| CN(C)CCCO[C@@H]1[C@H]2OC(C)(C)O[C@H]2O[C@@H]1C(O)CO (some centres undefined) | 0.866% [at 35.3 µM] (inactive) |
| ONc1ccccc1 | -1.04% (inactive) |
